Measurements taken from PubChem BioAssay AID720566 (Broad Institute, 2013).
Results with a measured potency or affinity are listed apart. Active and inactive are the calls of the source.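 The calls were made as follows: active = in all runs, an absorbance decrease of 25% or more of the average positive control decrease; inconclusive = runs conflict, with both active and inactive results; inactive = all runs inactive, opposite-direction effects included.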

target: Protein disulfide-isomerase A6 (Homo sapiens) (UniProt Q15084); assay: reduced insulin turbidity driven by ERp5 (PDIA6) – biochemical, absorbance 650 nm, cherry-picked samples, dose response (AID 720566); conditions: Recombinant ERp5 insulin aggregation; series mostly up to 35 µM; activity change, negative = inhibition: at the top concentration;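 also: negative values mean less insulin aggregation so ERp5 inhibition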
Sequence (Q15084 whole entry, looked up): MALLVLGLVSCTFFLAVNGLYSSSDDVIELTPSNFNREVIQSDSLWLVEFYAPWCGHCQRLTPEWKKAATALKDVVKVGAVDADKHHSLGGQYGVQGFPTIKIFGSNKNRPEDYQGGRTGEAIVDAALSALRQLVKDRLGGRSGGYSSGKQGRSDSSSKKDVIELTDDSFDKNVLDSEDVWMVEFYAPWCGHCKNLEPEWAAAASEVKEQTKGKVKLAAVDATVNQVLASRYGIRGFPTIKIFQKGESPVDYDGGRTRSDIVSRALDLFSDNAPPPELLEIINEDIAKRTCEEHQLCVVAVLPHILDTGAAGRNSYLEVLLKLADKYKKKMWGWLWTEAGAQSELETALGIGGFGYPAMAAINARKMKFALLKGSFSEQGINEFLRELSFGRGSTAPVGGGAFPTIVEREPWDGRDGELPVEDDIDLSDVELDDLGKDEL

Activity change, negative = inhibition, inactive:
C[C@@H]1CN([C@H](C)CO)C(=O)c2cccc(NC(=O)Nc3cccc4ccccc34)c2O[C@@H]1CN(C)C(=O)Nc1ccc(C(F)(F)F)cc1 -7.04%
COCC#Cc1cnc2c(c1)C(=O)N([C@@H](C)CO)C[C@H](C)[C@@H](CN(C)C(=O)NC1CCCC1)O2 -4.34%
CCN(CC)S(=O)(=O)c1cc(NC(=O)c2ccc(-n3cncn3)c([N+](=O)[O-])c2)ccc1C -4.42%
COc1ccc(S(=O)(=O)Nc2ccc3c(c2)C(=O)N([C@H](C)CO)C[C@H](C)[C@H](CN(C)C(=O)Nc2ccccc2)O3)cc1 -9.35%
C[C@H](CO)N1C[C@H](C)[C@H](CN(C)C(=O)CCC(F)(F)F)OCCCC[C@H](C)Oc2ccc(NS(=O)(=O)c3ccc(Cl)cc3)cc2C1=O 7.45%
CCc1csc(CCNC(=O)C2CCC(=O)N(CCc3cccc(F)c3)C2)n1 (stereo not given) -8.21%
O=C(C[C@@H]1C[C@H]2c3cc(NC(=O)CC4CC4)ccc3O[C@H]2[C@@H](CO)O1)NCc1ccc(-c2ccccc2)cc1 4.66%
COc1ccc2c3c([nH]c2c1)[C@@H](CO)N(C(=O)c1ccc(F)cc1)CC31CCN(C(=O)Nc2cccc(F)c2)CC1 6.85%
O=C(C[C@@H]1C[C@H]2c3cc(NS(=O)(=O)c4ccccc4)ccc3O[C@H]2[C@H](CO)O1)NC1CCCCC1 -9.74%
COCCNC(=O)C[C@@H]1C[C@H]2c3cc(NC(=O)NC4CCCC4)ccc3O[C@H]2[C@@H](CO)O1 -8.2%
COCC(=O)N(C)C[C@@H]1Oc2cc(C#CC(C)(C)O)ccc2S(=O)(=O)N([C@H](C)CO)C[C@@H]1C -2.42%
O=C(NC1CCCC1)[C@@H]1[C@@H](CO)[C@@H]2Cn3c(ccc(-c4cccnc4)c3=O)[C@H]1N2CC1CC1 2.79%
C[C@@H]1CN([C@H](C)CO)C(=O)Cc2cc(NS(=O)(=O)c3ccc(F)cc3)ccc2O[C@@H]1CN(C)S(=O)(=O)c1cn(C)cn1 -5.88%
C[C@@H]1CCCCO[C@@H](CN(C)Cc2ccc(C(=O)Nc3ccccc3N)cc2)[C@@H](C)CN([C@H](C)CO)C(=O)c2cc(NS(=O)(=O)c3cccs3)ccc2O1 10.1%
CCCNC(=O)[C@H]1[C@H](CO)[C@H]2Cn3c(ccc(/C=C/c4ccccc4)c3=O)[C@@H]1N2C(C)=O 5.69%
COCC(=O)N(C)C[C@H]1Oc2cc(C#CC(C)(C)O)ccc2S(=O)(=O)N([C@@H](C)CO)C[C@H]1C -2.23%
COc1ccc2c3c([nH]c2c1)[C@H](CO)N(C(=O)c1ccc(F)cc1)CC31CCN(C(=O)Nc2cccc(F)c2)CC1 7.81%
CCN(CC)S(=O)(=O)c1ccc2c(c1)N(CC(=O)NCCN1CCOCC1)C(=O)CO2 14.4%
Cc1noc(C)c1NC(=O)Nc1ccc2c(c1)C(=O)N([C@H](C)CO)C[C@@H](C)[C@@H](CN(C)C(=O)Nc1ccc(F)cc1)O2 0.559%
CCCNC(=O)C[C@@H]1C[C@H]2c3cc(NS(C)(=O)=O)ccc3O[C@H]2[C@@H](CO)O1 -8.39%
COC(=O)C[C@H]1C[C@@H]2c3cc(NC(=O)Cc4ccncc4)ccc3O[C@@H]2[C@@H](CO)O1 2.05%
C[C@@H]1CN([C@@H](C)CO)C(=O)c2cc(C#CC3(O)CCCC3)cnc2O[C@H]1CN(C)C(=O)Cc1cccnc1 3.35%
C[C@@H]1CN([C@H](C)CO)C(=O)c2cccc(NC(=O)Nc3ccc4c(c3)OCO4)c2O[C@H]1CN(C)Cc1ccc(Oc2ccccc2)cc1 7.45%
CCCNC(=O)C[C@H]1C[C@@H]2c3cc(NC(=O)CC4CC4)ccc3O[C@@H]2[C@@H](CO)O1 -10.3%
C[C@H](CO)N1C[C@H](C)[C@H](CN(C)Cc2cncnc2)Oc2ncc(-c3cccc(C#N)c3)cc2C1=O 1.45%
C[C@@H]1CN([C@H](C)CO)C(=O)Cc2cc(NC(=O)Nc3cccc4ccccc34)ccc2O[C@@H]1CN(C)Cc1ccc(C(F)(F)F)cc1 5.59%
CN(CC(=O)Nc1ccc(F)c(F)c1F)C(=O)c1cc(-c2ccncc2)nc2ccccc12 5.55%
C[C@H](O)C#Cc1cnc2c(c1)C(=O)N([C@@H](C)CO)C[C@H](C)[C@H](CN(C)CC1CCCCC1)O2 -10.5%
COc1ccc2c3c([nH]c2c1)[C@@H](CO)N(Cc1nccs1)CC31CN(C(=O)C2CCCC2)C1 3.38%
Cc1cccc(S(=O)(=O)N(C)C[C@H]2OCc3cnnn3CCCC(=O)N([C@@H](C)CO)C[C@H]2C)c1 4.42%
